Out of some 1,100 compounds screened, about 65 (6%) were called active. How the calls were made is not given here. The list is a sample of the results. Entries that show only a call come without a potency. Potency and affinity values are given separately.

Chain of Calpain-2 catalytic subunit (Sus scrofa) (P43367 whole entry, looked up): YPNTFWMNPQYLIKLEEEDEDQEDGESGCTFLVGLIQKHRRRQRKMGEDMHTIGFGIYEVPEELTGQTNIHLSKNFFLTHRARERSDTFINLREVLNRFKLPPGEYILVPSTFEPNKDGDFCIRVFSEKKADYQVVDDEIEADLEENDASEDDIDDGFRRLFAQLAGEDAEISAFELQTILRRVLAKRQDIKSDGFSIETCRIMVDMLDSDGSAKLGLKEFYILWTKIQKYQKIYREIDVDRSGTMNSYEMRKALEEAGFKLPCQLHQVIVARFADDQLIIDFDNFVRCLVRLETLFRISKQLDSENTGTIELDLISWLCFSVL

This test has as its target Calpain-2 catalytic subunit (Sus scrofa) (UniProt P43367). The experiment in a line: m-calpain protease blockers, concentration series – biochemical, fluorogenic peptide substrate, dose response (AID 1420). The following applies: purified calpain II, 30 min; series mostly up to 50 µM.
As to `O=C(NNC(=O)c1cc(OCC(F)(F)F)ccc1OCC(F)(F)F)c1cccc(C(F)(F)F)c1`, the call was inactive.
In the case of `CN(C)c1cccc(C(=O)OCC(=O)Nc2ccccc2Cl)c1`, the call was inactive.
As to `CCOC(=O)C(C)Oc1ccc(OCc2ccccc2)cc1` (stereo not drawn), the call was inactive.

The values are drawn from PubChem BioAssay AID1420 (Emory University Molecular Libraries Screening Center, 2008).
